Only some compounds are listed: those with a hit (about 9.3% of all), similar ones and a draw of the others.
FLuc modulator = inhibits or activates purified firefly luciferase, miR-21 counter-screen; purified FLuc, Km substrates, luminescence inhibition; hit rate 6.9% among 360,000; Potency, µM (series often up to 57.5 µM), for the others: top-dose activity change, negative = inhibition, most hits filed as inhibitors;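 further: plate controls were vehicle for no effect and reference inhibitor for full effect; nearly all actives have a fitted effect of over 55% in size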
Target sequence (P08659 whole entry, looked up): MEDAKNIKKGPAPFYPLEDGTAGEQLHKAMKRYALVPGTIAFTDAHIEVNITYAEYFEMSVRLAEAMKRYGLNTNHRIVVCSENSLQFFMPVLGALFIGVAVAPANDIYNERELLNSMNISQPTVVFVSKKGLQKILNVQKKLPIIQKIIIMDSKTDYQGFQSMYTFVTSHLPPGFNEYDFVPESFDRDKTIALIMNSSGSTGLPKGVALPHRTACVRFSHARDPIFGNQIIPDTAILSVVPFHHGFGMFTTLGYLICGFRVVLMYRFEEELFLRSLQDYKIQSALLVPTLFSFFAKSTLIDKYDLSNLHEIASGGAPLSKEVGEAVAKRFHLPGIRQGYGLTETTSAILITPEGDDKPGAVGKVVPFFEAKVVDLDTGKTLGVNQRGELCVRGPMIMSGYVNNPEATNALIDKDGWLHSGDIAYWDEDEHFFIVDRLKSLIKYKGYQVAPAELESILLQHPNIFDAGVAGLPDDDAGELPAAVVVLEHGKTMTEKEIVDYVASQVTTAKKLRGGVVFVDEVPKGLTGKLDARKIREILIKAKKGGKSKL
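Purified P. pyralis luciferase, 10 nM final, with Km-level 10 uM D-luciferin and 10 uM ATP in 50 mM Tris acetate pH 7.5, 10 mM Mg acetate, 0.01% Tween-20, 0.05% BSA; 6-point qHTS titration about 60 µM downward; luminescence read.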
Rab9 prom act = Rab9 promoter activation; Huh7 Rab9 promoter-luciferase reporter, luminescence, 24 h; Potency, µM (series often up to 9.22 µM), for the others: top-dose activation, negative = inhibition, most hits filed as activators; hit rate 2.8% among 320,000; further: % of control where 0% means no effect; nearly all actives have a fitted effect of over 60% in size
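Cell-based reporter: Huh7 stable for Rab9 promoter-driven luciferase, plated in reduced-serum medium with 10% FBS at 1500 cells/well, compound-treated 24 h at 37 °C, luminescence read after 10 min reagent.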
NPC1 prom act = activators of NPC1 promoter. hit rate 2.4% among 320,000. Huh7 NPC1 promoter luciferase reporter, 24 h. Potency, µM (titrated, usually from 9.22 µM), inactives show top-dose activation, most hits filed as activators. AID 485313; further: % of control where 0% means no effect; nearly all actives have a fitted effect of over 60% in size
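Luciferase expression driven by the NPC1 promoter was measured in stably transfected Huh7 cells after a 24 h compound incubation, using a luciferase reagent and a luminescence read.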
SMN2 splice up = SMN2 splice variant enhancement | hit rate 2.8% among 210,000 | HEK293 SMN2-luciferase splicing reporter, luminescence, 30-36 h | Potency, µM (doses to about 46.1 µM), inactives show at the highest dose activity change, positive = activation, hits mostly activators; further: % of control where 0% means no effect; nearly all actives have a fitted effect of over 55% in size
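HEK293 cells carry an SMN2 […]–luciferase reporter in which exon 7 inclusion puts luciferase in frame. Cells were plated 10-12 h before compound addition, then incubated 30-36 h at 37C. ONE-Glo luminescence was read; sodium butyrate at 4.5 mM final served as control.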
ELG1 genotox = genotoxicity induction in ELG1-luciferase HEK293T cells. Potency, µM (titrated, usually from 46 µM), inactives show at the highest dose activity change, positive = activation, usual class: activators. hit rate 1.3% among 330,000. HEK293T ELG1-luciferase reporter, luminescence, 16 h; further: % of control where 0% means no effect; nearly all actives have a fitted effect of over 60% in size
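Reporter readout depends on ELG1 protein level, which increases with genetic stress. After 16 hr compound exposure at 37 °C, luciferase activity was quantified using ONE-Glo.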
ELG1 DNA repair = inhibitors of ELG1-dependent DNA repair in HEK293T cells; hit rate 2.3% among 330,000; Potency, µM (highest dose often 46.1 µM), inactives show at the top dose activity change, negative = inhibition, actives largely listed as inhibitors; HEK293T ELG1-luciferase reporter, luminescence, 16 h; DNA damage induced by 5-fluorouridine; further: on the % scale 0 is the no-effect control and ±100 the full control effect; nearly all actives have a fitted effect of over 55% in size
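Step one: seed 2,000 cells per well. Step two: pin-transfer compound or DMSO alongside 5-fluorouridine. Step three: incubate 16 hr, 37 °C, 5% CO2. Step four: add ONE-Glo, wait 30 min, read luminescence.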
* = called active by the depositor; ? = inconclusive; · = no result shown. The call rests on the fitted dose curve; in most records, active means well fitted curve in the direction sought with a large enough effect; inconclusive means small, poorly fitted or top-dose-only effect, or another doubt; inactive means no such curve, though single readings can be large; an effect the other way counts as inactive or inconclusive. Potency means the concentration at half of the fitted maximal effect.

SMILES	FLuc modulator	Rab9 prom act	NPC1 prom act	SMN2 splice up	ELG1 genotox	ELG1 DNA repair
CN1CCN(c2nc(-c3ccccc3)nc(-c3ccccc3)c2C#N)CC1	-2.0%	-31.2%	-9.3%	-16.6%	-13.5%	?
NC(=O)C1CCN(C(=O)c2ccc(-c3ccccc3Cl)o2)CC1	9.53µM*	2.51µM*	?	·	?	?
CC(C)(C)C(=O)N1CCN(c2nc3ccc(Cl)cc3s2)CC1	10.7µM*	?	2µM*	·	?	?
CC(=O)Nc1ccc(NC(=O)/C(Cl)=C/c2ccccc2)cc1	10.7µM*	?	23.3%	-6.0%	-0.7%	?
O=C(CCCCn1c(=O)c2ccccc2n(CC(=O)Nc2ccc(F)cc2)c1=O)NCc1ccco1	-1.1%	-3.8%	0.7%	-8.6%	-1.5%	20.6µM*
CCc1nnc(NC(=O)c2cc(C)oc2C)s1	16.9µM*	6.7%	-1.4%	·	17.5%	15.6%
CC(C)Oc1ccc2c(=O)cc(-c3ccccc3)oc2c1	·	·	·	6.31µM*	·	·
Cc1ccc(N=C(N(C)C)P(=O)(N(C)C)N(C)C)c(C)c1	2.4%	2.5%	-2.2%	7.9%	-5.2%	-10.2%
Cc1cccc(NC(=S)c2nc3ccccc3s2)c1	3.01µM*	?	?	17.8µM*	?	?
Cc1cccc(NS(=O)(=O)c2cc3c4c(c2)CCC(=O)N4CCC3)c1	4.2%	-4.5%	-2.9%	·	-7.7%	0.0%
O=C(N/N=C/c1ccncc1)c1ccc2c(c1)OCO2	26.9µM*	15.2%	7.9%	?	-6.1%	?
CC(NC(=O)/C(=C\c1cccc([N+](=O)[O-])c1)NC(=O)c1ccco1)C(=O)O (centres undefined)	15.1µM*	2.2%	-1.3%	-20.7%	-0.9%	9.0%
CCc1cccc(NC(=O)CCc2c(C)nn(-c3ccc(N4CCOCC4)nn3)c2C)c1	16.9µM*	7.5%	13.4%	·	3.0%	19.9%
CCOC(=O)Cc1csc(NC(=O)CSc2ncnc3c2cnn3-c2ccc(OC)cc2)n1	8.49µM*	17.6%	-2.7%	-18.8%	-16.7%	?
NC1=NC(=O)/C(=C/c2ccccc2OS(=O)(=O)c2ccccc2)S1	-1.9%	-2.2%	0.8%	14.7%	14.8%	-11.9%
O=C(O)c1ccc(CSc2nnc(COc3ccc(Cl)cc3Cl)o2)cc1	19µM*	21.2%	17.1%	4.4%	?	?
O=C(Cc1ccccc1)N/N=C/c1ccccc1F	-18.3%	-0.3%	10.2%	18.0%	10.5%	?
CCN(CC)c1ncnc2sc3c(c12)CCC3	-3.0%	-2.7%	-1.5%	-22.1%	-10.3%	14.6µM*
O=C(Nc1ccc(Cl)c(Cl)c1)N1CCCCCC1	6.01µM*	2.51µM*	2.82µM*	·	?	?
CCCC1(C(=O)OCC)NC(c2ccc(N(C)C)cc2)C2C(=O)N(c3ccc(OCC)cc3)C(=O)C21 (centres undefined)	1.0%	1.0%	-2.1%	·	-0.1%	?
CCC(NC(=O)Nc1nnc(C(F)(F)F)s1)(C(F)(F)F)C(F)(F)F	-6.5%	-45.5%	-42.1%	-44.4%	-11.2%	23.1µM*
c1ccc(CCc2nc3ccccc3[nH]2)cc1	16.9µM*	?	?	·	?	?
O=C(NCc1cccnc1)C(=O)NCC(c1ccco1)N1CCN(c2ccccc2F)CC1 (centres undefined)	7.1%	-3.6%	-10.6%	?	-2.9%	-3.9%
O=C(CSCc1ccccc1Cl)N1CCN(c2ccc(Cl)cc2)CC1	-1.4%	·	·	·	·	·
CC(=O)c1sc(NC(=O)c2c(F)cccc2F)nc1C	-14.4%	-6.4%	-0.6%	11.1%	7.7%	6.8%

Screening data from PubChem.
